Inconclusive results are not listed. The source made the active and inactive calls. Rule for the calls, unless noted: active = hit-call score of the fitted dose curve at least 0.9, where 1 is the maximum; inactive = score below 0.9.
Columns and labels:
[1] = ATG_PBREM_CIS: Attagene CIS-FACTORIAL HepG2 Assay for human Phenobarbital-responsive Enhancer Module (PBREM) (AID 2282955); conditions: HepG2 PBREM cis-reporter, Attagene multiplexed transcription; actives raise or lower the signal
How it was run: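 HepG2 cells transiently transfected with multiple cis-regulated reporter transcription units; endogenous factor activity at the PBREM element measured as reporter mRNA 24 h after dosing, via RT-PCR and capillary electrophoresis of fluorescent fragments; bidirectional fitting versus DMSO.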

[2] = target: Paired box protein Pax-6 (Homo sapiens) (UniProt P26367); experiment: ATG_Pax6_CIS: Attagene CIS-FACTORIAL HepG2 Assay for human Paired Box 6 (PAX6) (AID 2282956); conditions: HepG2 CIS-FACTORIAL PAX6 reporter transcription, RNA readout; actives raise or lower the signal
How it was run: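 Transient MRTU transfection of HepG2 → compound exposure 24 h → TriZol RNA, oligo(dT) RT → PCR, 6-FAM primer extension, HpaI cut → capillary electrophoresis; activity fitted both directions against DMSO.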

[3] = ATG_PXRE_CIS: Attagene CIS-FACTORIAL HepG2 Assay for human Pregnane X Receptor Element (PXRE) (AID 2282957); conditions: HepG2 Attagene CIS-FACTORIAL PXRE reporter, mRNA; actives raise or lower the signal
How it was run: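 Transfect HepG2 with MRTUs (cis promoter elements); dose chemical, incubate 24 h; isolate RNA, RT with oligo(dT), PCR, 6-FAM label, HpaI cut, CE. Gain/loss fit vs DMSO.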

[4] = ATG_PPRE_CIS: Attagene CIS-FACTORIAL HepG2 Assay for human Peroxisome Proliferator-activated Response Element (PPRE) (AID 2282958); conditions: HepG2 PPRE cis-element reporter, Attagene transcription factor profiling; actives raise or lower the signal
How it was run: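 HepG2 cells transiently transfected with multiplexed cis-element reporter units measure endogenous transcription factor activity. After 24 h compound exposure, reporter mRNA is quantified by RT-PCR, 6-FAM labeling, HpaI digestion and capillary electrophoresis; bidirectional fits are made against DMSO baseline.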

[5] = ATG_RORE_CIS: Attagene CIS-FACTORIAL HepG2 Assay for human RAR-related Orphan Receptor Element (RORE) (AID 2282959); conditions: HepG2 Attagene cis-factorial RORE reporter, mRNA; actives raise or lower the signal
How it was run: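 HepG2 cells transiently transfected with multiple cis-element reporter transcription units, exposed to chemical for 24 h. Reporter mRNA quantified by RT-PCR, 6-FAM primer-extension labeling, HpaI digestion and capillary electrophoresis; bidirectional fit versus DMSO baseline.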

[6] = ATG_Sox_CIS: Attagene CIS-FACTORIAL HepG2 Assay for human SRY-box transcription factor (SOX) (AID 2282960); conditions: HepG2 Attagene cis-factorial SOX reporter, mRNA; actives raise or lower the signal
How it was run: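 HepG2 cells transiently transfected with cis-element-driven multiple reporter transcription units, dosed 24 h; reporter mRNA measured by RT-PCR, FAM labelling, HpaI digestion and capillary electrophoresis. Bidirectional fit versus DMSO baseline.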

[7] = target: Transcription factor Sp1 (Homo sapiens) (UniProt P08047); experiment: ATG_Sp1_CIS: Attagene CIS-FACTORIAL HepG2 Assay for human Specificity Protein 1 (Sp1) (AID 2282961); conditions: HepG2 Sp1 cis-reporter transcription, actives raise or lower the signal
How it was run: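 HepG2 cells transiently transfected with multiple reporter transcription units driven by cis-regulatory elements; Sp1-responsive reporter mRNA measured 24 h after dosing by RT-PCR and capillary electrophoresis fluorescence, fitted bidirectionally against DMSO baseline.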

[8] = ATG_SREBP_CIS: Attagene CIS-FACTORIAL HepG2 Assay for human Sterol Regulatory Element Binding (SREBP) (AID 2282962); conditions: HepG2 Attagene cis-factorial SREBP reporter, mRNA; actives raise or lower the signal
How it was run: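 Transfected HepG2 (cis-regulated reporter library, endogenous TFs) → compound 24 h → total RNA → oligo(dT) RT → reporter-specific PCR → FAM primer extension, HpaI cut → CE fluorescence. Fit bidirectional vs DMSO.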

[9] = target: Signal transducer and activator of transcription 3 (Homo sapiens) (UniProt P40763); experiment: ATG_STAT3_CIS: Attagene CIS-FACTORIAL HepG2 Assay for human Signal Transducer and Activator of Transcription 3 (STAT3) (AID 2282963); conditions: HepG2, Attagene cis-factorial STAT3 reporter transcription; actives raise or lower the signal
How it was run: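 HepG2 cells transiently transfected with cis-element-driven multiple reporter transcription units; after 24 h chemical exposure, reporter mRNA measured by RT-PCR, 6-FAM primer-extension labelling, HpaI digestion and capillary electrophoresis. Bidirectional fitting versus DMSO baseline.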

[10] = ATG_TA_CIS: Attagene CIS-FACTORIAL HepG2 Assay for human TA Basal Promoter (AID 2282964); conditions: HepG2 Attagene CIS-factorial TA basal promoter reporter; actives raise or lower the signal
How it was run: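 Read-out: fluorescent reporter-transcript fragments resolved by capillary electrophoresis after RT-PCR and HpaI digestion. Source: HepG2 cells carrying transiently transfected multi-reporter cis constructs, treated 24 h. Endpoint fitted bidirectionally relative to DMSO.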

[11] = ATG_TCF_b_cat_CIS: Attagene CIS-FACTORIAL HepG2 Assay for human T-Cell-Factor with beta-catenin (TCF/b-cat) (AID 2282965); conditions: HepG2 TCF/beta-catenin cis-reporter transcription, actives raise or lower the signal
How it was run: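 Using capillary electrophoresis as the read-out, labelled reporter cDNA fragments from transiently transfected HepG2 were sized and quantified. Exposure lasted 24 hours; activity in either direction was referenced to DMSO.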

[12] = ATG_TAL_CIS: Attagene CIS-FACTORIAL HepG2 Assay for human TAL Basal Promoter (AID 2282966); conditions: HepG2 Attagene cis-factorial TAL promoter reporter; actives raise or lower the signal;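 note: background control endpoint measuring basal TAL promoter reporter mRNA not a specific factor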
How it was run: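 Fluorescence of labelled reporter cDNA fragments, resolved by capillary electrophoresis, gave the readout. Human HepG2 liver cells carried transiently transfected cis-element reporter units and were treated for 24 hours; activity was fitted bidirectionally against DMSO.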

[13] = ATG_TGFb_CIS: Attagene CIS-FACTORIAL HepG2 Assay for human Transforming Growth Factor (TGF) (AID 2282967); conditions: HepG2 Attagene CIS TGFb reporter, mRNA transcription; actives raise or lower the signal
How it was run: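 Transient MRTU transfection of HepG2 (FuGene 6). Dose 24 h. TriZol RNA, oligo(dT) RT, PCR, 6-FAM primer extension, HpaI cut, CE. Bidirectional fit, DMSO = baseline.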

[14] = ATG_VDRE_CIS: Attagene CIS-FACTORIAL HepG2 Assay for human Vitamin D Receptor Element (VDRE) (AID 2282968); conditions: HepG2 VDRE cis-reporter transcription, actives raise or lower the signal
How it was run: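 HepG2 cells transiently transfected with cis-element reporter units, dosed 24 h; reporter mRNA measured by RT-PCR, 6-FAM labeling, HpaI digestion and capillary electrophoresis. Activity fitted bidirectionally against DMSO baseline.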

[15] = target: Estrogen receptor (Homo sapiens) (UniProt P03372); experiment: ATG_ERa_TRANS: Attagene TRANS-FACTORIAL HepG2 Assay for human Estrogen Receptor alpha (ERa) (AID 2282970; active = hit-call score of the fitted dose curve at least 0.9, where 1 is the maximum); conditions: HepG2 Attagene TRANS ERa GAL4 reporter, mRNA
How it was run: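 Human liver HepG2, transient transfection of multiple GAL4-UAS reporter units; TRANS format (exogenous NR-Gal4 chimera). 24 h dosing. Readout: reporter mRNA, RT-PCR, 6-FAM primer extension, HpaI digest, capillary electrophoresis. Positive direction vs DMSO.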

[16] = target: Steroid hormone receptor ERR1 (Homo sapiens) (UniProt P11474); experiment: ATG_ERRa_TRANS: Attagene TRANS-FACTORIAL HepG2 Assay for human Estrogen-Related Receptor alpha (ERRa) (AID 2282971; active = hit-call score of the fitted dose curve at least 0.9, where 1 is the maximum); conditions: HepG2 Attagene TRANS reporter, ERRa transactivation
How it was run: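 Reporter transcript induction was quantified by RT-PCR and capillary electrophoresis of FAM-labelled, HpaI-cut products after 24 h treatment of HepG2 cells carrying transiently transfected GAL4-UAS reporter units and an exogenous ERRa-Gal4 fusion; activity scored as increase over DMSO.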

[17] = ATG_M_19_TRANS: Attagene TRANS-FACTORIAL HepG2 Assay for M19 Transcription Factor (Internal Marker) (AID 2282974; active = hit-call score of the fitted dose curve at least 0.9, where 1 is the maximum); conditions: HepG2 Attagene TRANS-FACTORIAL M19 internal marker reporter
How it was run: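 HepG2 cells transiently transfected with multiple GAL4-UAS reporter transcription units were exposed to chemicals for 24 h. Reporter mRNA was read by RT-PCR, 6-FAM primer extension, HpaI digestion and capillary electrophoresis; gain of signal fitted relative to DMSO.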

[18] = target: X-box-binding protein 1 (Homo sapiens) (UniProt P17861); experiment: ATG_Xbp1_CIS: Attagene CIS-FACTORIAL HepG2 Assay for human X-box Binding Protein 1 (XBP1) (AID 2282972); conditions: HepG2 XBP1 cis-element reporter, Attagene multiplex; actives raise or lower the signal
How it was run: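 HepG2, transient MRTU transfection (cis-promoter driven), 24 h compound exposure. Total RNA → oligo(dT) RT → PCR → 6-FAM labeling → HpaI cut → CE. Bidirectional fit vs DMSO.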

[19] = ATG_GAL4_TRANS: Attagene TRANS-FACTORIAL HepG2 Assay for GAL4 (Internal Marker) (AID 2282976; active = hit-call score of the fitted dose curve at least 0.9, where 1 is the maximum); conditions: HepG2 Attagene TRANS GAL4 internal marker reporter
How it was run: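 First, HepG2 cells were transfected with reporter units under GAL4-UAS control. Next, they were treated with chemical for 24 h. Finally, RNA was reverse-transcribed, PCR-amplified, FAM-labelled and resolved by capillary electrophoresis, with induction scored against DMSO.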

[20] = target: Nuclear receptor subfamily 1 group I member 3 (Homo sapiens) (UniProt Q14994); experiment: ATG_CAR_TRANS: Attagene TRANS-FACTORIAL HepG2 Assay for human Constitutive Androstane Receptor (CAR) (AID 2282969; active = hit-call score of the fitted dose curve at least 0.9, where 1 is the maximum;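 note: activators raise reporter mRNA above DMSO so AC50 marks induction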); conditions: HepG2 Attagene TRANS-FACTORIAL CAR reporter
How it was run: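 HepG2 cells transiently transfected with multiplexed GAL4-UAS reporter units expressing chimeric NR-Gal4 proteins; compound exposure 24 h. Reporter mRNA measured by RT-PCR, 6-FAM labelling, HpaI digestion and capillary electrophoresis; gain-of-signal fitted against DMSO baseline.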

Measured: AC50

Sequence of Paired box protein Pax-6 (Homo sapiens) (P26367 whole entry, looked up): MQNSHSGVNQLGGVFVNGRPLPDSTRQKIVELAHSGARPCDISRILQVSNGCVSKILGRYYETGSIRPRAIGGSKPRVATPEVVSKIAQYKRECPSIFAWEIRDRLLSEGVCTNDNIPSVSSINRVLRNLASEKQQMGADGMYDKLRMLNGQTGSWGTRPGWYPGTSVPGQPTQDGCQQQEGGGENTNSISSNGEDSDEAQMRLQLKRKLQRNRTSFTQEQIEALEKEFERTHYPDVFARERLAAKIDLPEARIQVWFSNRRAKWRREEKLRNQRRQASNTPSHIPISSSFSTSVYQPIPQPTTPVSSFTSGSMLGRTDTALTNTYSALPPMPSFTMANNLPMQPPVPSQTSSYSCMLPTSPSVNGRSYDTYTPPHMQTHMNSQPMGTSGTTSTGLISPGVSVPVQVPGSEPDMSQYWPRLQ
Sequence of Estrogen receptor (Homo sapiens) (P03372 whole entry, looked up, the tested form may be a part): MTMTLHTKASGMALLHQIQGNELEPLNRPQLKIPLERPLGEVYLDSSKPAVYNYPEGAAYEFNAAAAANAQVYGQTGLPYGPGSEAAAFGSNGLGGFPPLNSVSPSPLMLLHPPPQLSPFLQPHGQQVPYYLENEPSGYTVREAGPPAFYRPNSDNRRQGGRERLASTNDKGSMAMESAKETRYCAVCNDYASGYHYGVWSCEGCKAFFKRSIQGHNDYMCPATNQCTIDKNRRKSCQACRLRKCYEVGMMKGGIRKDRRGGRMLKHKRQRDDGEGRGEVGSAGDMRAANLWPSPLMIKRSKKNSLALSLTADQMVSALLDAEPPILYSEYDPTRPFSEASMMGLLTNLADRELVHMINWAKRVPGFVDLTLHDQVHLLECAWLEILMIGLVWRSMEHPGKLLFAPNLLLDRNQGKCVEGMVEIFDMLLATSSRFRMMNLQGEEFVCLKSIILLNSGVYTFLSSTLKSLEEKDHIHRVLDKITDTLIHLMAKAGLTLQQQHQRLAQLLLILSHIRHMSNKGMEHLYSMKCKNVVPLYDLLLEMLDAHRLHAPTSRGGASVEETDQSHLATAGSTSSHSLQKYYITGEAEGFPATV
Sequence of X-box-binding protein 1 (Homo sapiens) (P17861 whole entry, looked up): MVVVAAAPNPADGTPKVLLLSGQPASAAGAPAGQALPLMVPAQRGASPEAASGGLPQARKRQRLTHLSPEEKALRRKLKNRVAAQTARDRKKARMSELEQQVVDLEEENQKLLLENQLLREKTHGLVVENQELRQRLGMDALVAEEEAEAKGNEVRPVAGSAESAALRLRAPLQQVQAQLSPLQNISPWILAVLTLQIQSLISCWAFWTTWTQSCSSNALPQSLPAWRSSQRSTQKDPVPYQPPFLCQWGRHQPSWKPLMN
Sequence of Transcription factor Sp1 (Homo sapiens) (P08047 whole entry, looked up): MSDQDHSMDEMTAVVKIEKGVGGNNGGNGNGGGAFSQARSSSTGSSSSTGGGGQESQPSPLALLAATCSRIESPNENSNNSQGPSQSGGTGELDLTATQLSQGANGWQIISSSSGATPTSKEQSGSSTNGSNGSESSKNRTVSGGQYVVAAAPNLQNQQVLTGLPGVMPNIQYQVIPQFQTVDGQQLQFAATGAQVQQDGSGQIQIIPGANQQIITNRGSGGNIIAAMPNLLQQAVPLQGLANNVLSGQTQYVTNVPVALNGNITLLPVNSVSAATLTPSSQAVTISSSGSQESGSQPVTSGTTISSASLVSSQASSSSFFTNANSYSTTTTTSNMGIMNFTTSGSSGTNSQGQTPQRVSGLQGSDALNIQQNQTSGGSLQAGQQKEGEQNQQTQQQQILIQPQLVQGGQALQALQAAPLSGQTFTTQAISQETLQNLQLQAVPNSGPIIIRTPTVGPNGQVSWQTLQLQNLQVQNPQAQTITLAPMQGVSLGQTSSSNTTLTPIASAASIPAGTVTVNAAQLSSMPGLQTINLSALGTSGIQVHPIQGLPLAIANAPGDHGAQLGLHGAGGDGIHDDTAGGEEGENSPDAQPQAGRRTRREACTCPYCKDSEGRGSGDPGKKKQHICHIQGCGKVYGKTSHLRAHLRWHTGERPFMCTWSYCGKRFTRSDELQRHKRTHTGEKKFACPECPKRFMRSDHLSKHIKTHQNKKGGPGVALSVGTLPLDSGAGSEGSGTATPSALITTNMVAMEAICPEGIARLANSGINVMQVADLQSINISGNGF
Sequence of Signal transducer and activator of transcription 3 (Homo sapiens) (P40763 whole entry, looked up): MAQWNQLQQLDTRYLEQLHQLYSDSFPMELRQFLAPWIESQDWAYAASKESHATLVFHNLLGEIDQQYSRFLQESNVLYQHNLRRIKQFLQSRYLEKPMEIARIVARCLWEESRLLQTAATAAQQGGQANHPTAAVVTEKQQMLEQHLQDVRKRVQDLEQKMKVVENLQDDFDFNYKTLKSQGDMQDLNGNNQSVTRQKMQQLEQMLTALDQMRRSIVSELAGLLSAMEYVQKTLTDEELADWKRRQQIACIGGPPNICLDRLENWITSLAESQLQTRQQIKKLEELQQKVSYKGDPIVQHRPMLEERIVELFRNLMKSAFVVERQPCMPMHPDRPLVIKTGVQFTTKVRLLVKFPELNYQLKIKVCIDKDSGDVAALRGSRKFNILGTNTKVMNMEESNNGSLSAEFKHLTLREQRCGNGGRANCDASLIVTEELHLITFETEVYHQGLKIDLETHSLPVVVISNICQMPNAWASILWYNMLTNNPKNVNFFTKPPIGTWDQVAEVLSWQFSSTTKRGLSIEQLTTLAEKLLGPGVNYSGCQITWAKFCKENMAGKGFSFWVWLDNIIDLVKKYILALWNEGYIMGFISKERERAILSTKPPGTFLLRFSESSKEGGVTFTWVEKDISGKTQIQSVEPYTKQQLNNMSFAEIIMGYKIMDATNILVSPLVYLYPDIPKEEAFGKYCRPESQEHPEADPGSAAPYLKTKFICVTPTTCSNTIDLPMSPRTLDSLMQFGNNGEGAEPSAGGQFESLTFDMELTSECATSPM
Sequence of Nuclear receptor subfamily 1 group I member 3 (Homo sapiens) (Q14994 whole entry, looked up, the tested form may be a part): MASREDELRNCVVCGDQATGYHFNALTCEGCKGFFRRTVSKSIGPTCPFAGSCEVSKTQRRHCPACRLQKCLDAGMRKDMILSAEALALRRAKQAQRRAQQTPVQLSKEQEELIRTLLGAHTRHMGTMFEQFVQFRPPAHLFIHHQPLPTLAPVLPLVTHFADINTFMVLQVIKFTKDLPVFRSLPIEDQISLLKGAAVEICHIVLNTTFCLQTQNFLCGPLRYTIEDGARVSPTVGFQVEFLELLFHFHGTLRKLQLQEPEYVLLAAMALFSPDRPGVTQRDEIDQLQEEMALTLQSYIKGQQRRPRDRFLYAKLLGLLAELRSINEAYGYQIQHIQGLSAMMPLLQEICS
Sequence of Steroid hormone receptor ERR1 (Homo sapiens) (P11474 whole entry, looked up, the tested form may be a part): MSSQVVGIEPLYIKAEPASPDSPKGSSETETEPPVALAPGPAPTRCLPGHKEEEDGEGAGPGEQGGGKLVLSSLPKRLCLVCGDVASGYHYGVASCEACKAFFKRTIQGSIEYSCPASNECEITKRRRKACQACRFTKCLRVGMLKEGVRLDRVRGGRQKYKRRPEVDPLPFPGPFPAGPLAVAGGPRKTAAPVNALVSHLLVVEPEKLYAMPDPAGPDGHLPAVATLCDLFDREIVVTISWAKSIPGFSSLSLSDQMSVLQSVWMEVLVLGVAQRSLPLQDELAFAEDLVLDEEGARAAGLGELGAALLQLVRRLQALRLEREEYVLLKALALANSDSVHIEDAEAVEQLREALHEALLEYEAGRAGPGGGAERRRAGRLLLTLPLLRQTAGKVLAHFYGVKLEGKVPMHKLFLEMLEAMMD

CC(=O)Oc1c(C)c(C)c2c(c1C)CC[C@@](C)(CCC[C@H](C)CCC[C@H](C)CCCC(C)C)O2
not listed: [18] | [19] | [20]
inactive: all other assays above

CC(C)=CC(=O)O
active: [3] 99.5 µM | [15] 49.1 µM
not listed: [16] | [17] | [20]
inactive: all other assays above

CCCCCCCCSCc1cc(C)c(O)c(CSCCCCCCCC)c1
active: [3] 19.8 µM
not listed: [16] | [17]
inactive: all other assays above

CNC(=C[N+](=O)[O-])NCCSCc1ccc(CN(C)C)o1
not listed: [10] | [15] | [16] | [20]
inactive: all other assays above

CCCOC(=O)CC
not listed: [10] | [15] | [16] | [20]
inactive: all other assays above

CCCCCCCC(=O)N(C)C
active: [3] 42.4 µM
not listed: [12] | [13]
inactive: all other assays above

CC(C)COC(=O)c1ccccc1O
active: [3] 44.8 µM
not listed: [12] | [16]
inactive: all other assays above

C=C/C(C)=C/C/C=C(\C)CCC=C(C)C
active: [3] 3.8 µM
not listed: [10] | [16] | [17] | [19] | [20]
inactive: all other assays above
